PubChem BioAssay (Tox21)
Results filed as inconclusive are left out. Entries that show only a call come without a potency. A number with no mark means an inactive call. Active and inactive are the calls of the source. The call rests on the fitted dose curve; in most records, active means well fitted cell-killing curve with a large enough effect in the repeat runs; inconclusive means weak or mixed curves, or effect the other way; inactive means flat fitted curve, though single readings scatter.

Columns and labels:
[1] = cAMP Responsive Elements (CRE) small molecule antagonists, cell-based qHTS assay: qHTS cell viability counter screen (AID 2060913); details: CRE-bla HEK293T viability, CellTiter-Glo luminescence, 5 h; series mostly up to 92.4 µM; further: nearly all actives have a fitted effect of over 40% in size
Summary of the method: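 Steps: cells plated and held 18 hrs at 37 C/5% CO2; compounds and NKH477 (0.25 uM final) added; 3 hrs incubation; reporter substrate read; CellTiter-Glo added to measure cytotoxicity by luminescence.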

[2] = cAMP Responsive Elements (CRE) small molecule agonists, cell-based qHTS assay: qHTS cell viability counter screen (AID 2060914); details: CRE-bla HEK293T viability, CellTiter-Glo luminescence, 5 h; series mostly up to 92.4 µM;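 further: viability read after 3 h of compound exposure; nearly all actives have a fitted effect of over 50% in size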
Summary of the method: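 Cytotoxicity counter screen multiplexed with the CRE-bla reporter assay in HEK 293T cells: 3 h compound exposure at 37 °C, followed by CellTiter-Glo luminescence measured in the same wells.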
Potency means the concentration at half of the fitted maximal effect.

Row | SMILES | Potency [1] | Potency [2] | viability change, negative = cytotoxic [1] | activity change, negative = cytotoxicity [2]
1 | C=C(C)[C@@H]1CC[C@@H](C)C[C@@H]1O | inactive | inactive | – | –
2 | CCCCCCCCCCCCCCCCCC[N+](C)(C)Cc1ccccc1 | 61.7 µM (active) | 55 µM (active) | – | –
3 | COCCOC | inactive | inactive | – | –
4 | O=C(/C=C/c1ccc(O)c(O)c1)O[C@@H]1C[C@@](OC(=O)/C=C/c2ccc(O)c(O)c2)(C(=O)O)C[C@@H](O)[C@@H]1O | inactive | inactive | – | –
5 | COc1cc(NS(=O)(=O)c2ccc(N)cc2)nc(C)n1 | inactive | inactive | – | –
6 | CCCCCCCCOc1ccccc1C(=O)Nc1ccc(C(=O)OCC[N+](C)(CC)CC)cc1 | inactive | inactive | – | –
7 | O=Nc1ccc(NO)cc1 | inactive | inactive | – | –
8 | Cc1cccc(N(C)C(=S)Oc2ccc3c(c2)CCC3)c1 | inactive | inactive | – | –
9 | CC[C@H]1OC(=O)[C@H](C)[C@@H](O[C@H]2C[C@@](C)(OC)[C@@H](O)[C@H](C)O2)[C@H](C)[C@@H](O[C@@H]2O[C@H](C)C[C@H](N(C)C)[C@H]2O)[C@](C)(O)C[C@@H](C)C(=O)[C@H](C)[C@@H](O)[C@]1(C)O | inactive | inactive | – | –
10 | CC(C)C(=O)Nc1ccc([N+](=O)[O-])c(C(F)(F)F)c1 | inactive | inactive | – | –
11 | CC1CN(c2cc3c(cc2F)c(=O)c(C(=O)O)cn3-c2ccc(F)cc2F)CCN1 (stereo not drawn) | – | – | 0.301% [at 8.39 µM] | -0.163% [at 8.39 µM]
12 | CC12CCC(CC1=O)C2(C)C (stereo not drawn) | inactive | inactive | – | –
13 | CC(C)OCCO | inactive | inactive | – | –
14 | CC(C)(C)C(=O)c1ccccc1 | inactive | inactive | – | –
15 | CC(=O)OCC1=C(C(=O)O)N2C(=O)[C@@H](NC(=O)CSc3ccncc3)[C@H]2SC1 | inactive | inactive | – | –
16 | COc1cccc(O)c1 | inactive | inactive | – | –
17 | Cc1cc(C)c(N)c(Cl)c1 | inactive | inactive | – | –
18 | CCN(Cc1cccnc1)C(=O)c1cccc(Cl)c1[C@]1(C)C(=O)N(Cc2ccc(OC)cc2OC)c2ccc(Cl)cc21 | inactive | inactive | – | –
19 | c1cnc(N2CCN(Cc3ccc4c(c3)OCO4)CC2)nc1 | inactive | inactive | – | –
20 | CO[C@@]1(NC(=O)CSC[C@@H](N)C(=O)O)C(=O)N2C(C(=O)O)=C(CSc3nnnn3C)CS[C@@H]21 | inactive | inactive | – | –
21 | C[C@@H]1C[C@H]2[C@@H]3CCC4=CC(=O)C=C[C@]4(C)[C@@]3(F)[C@@H](O)C[C@]2(C)[C@@]1(O)C(=O)COC(=O)c1ccncc1 | inactive | inactive | – | –
22 | CCCCCCCCCCCCCCCS(=O)(=O)Oc1ccccc1 | inactive | inactive | – | –
23 | COC(=O)CCCCCCCC(=O)OC | inactive | inactive | – | –
24 | C[C@H](CN1CCCC1)C(=O)c1ccc(C(F)(F)F)cc1 | inactive | inactive | – | –
25 | C=CCCC(=O)/C=C/C1C(C)=CCCC1(C)C (stereo not drawn) | inactive | inactive | – | –
26 | COC(=O)C1=C(C)NC(C)=C(C(=O)OC(C)(C)CN(C)CCC(c2ccccc2)c2ccccc2)C1c1cccc([N+](=O)[O-])c1 (stereo not drawn) | inactive | inactive | – | –

Row | SMILES | Potency [1] | Potency [2] | viability change, negative = cytotoxic [1] | activity change, negative = cytotoxicity [2]
27 | COc1ccccc1N1CCN(CCCNc2cc(=O)n(C)c(=O)n2C)CC1 | inactive | inactive | – | –
28 | O=CN(CCO)CCO | inactive | inactive | – | –
29 | O=Cc1c2ccccc2c(Cl)c2ccccc12 | inactive | inactive | – | –
30 | NCCc1cnc[nH]1 | inactive | inactive | – | –
31 | CC(C)=CC(=O)C=C(C)C | inactive | inactive | – | –
32 | CCCCCCCC(=O)OC | inactive | inactive | – | –
33 | COc1cc2c(cc1OC)C(C(C(=O)N(CCc1ccc(OC)c(OC)c1OC)CCc1ccc(OC)c(OC)c1OC)c1ccccc1)=NCC2 (stereo not drawn) | inactive | inactive | – | –
34 | OC/C=C/c1ccccc1 | inactive | inactive | – | –
35 | N#Cc1ccc(C/C(=N/NC(=O)Nc2ccc(OC(F)(F)F)cc2)c2cccc(C(F)(F)F)c2)cc1 | inactive | inactive | – | –
36 | COc1cc2ncnc(Nc3cccc(Cl)c3)c2cc1OC | – | – | 6.79% [at 18.9 µM] | 4.77% [at 18.9 µM]
37 | Fc1ccccc1-c1ccccc1 | inactive | inactive | – | –
38 | C=CCOC(=O)c1ccccc1C(=O)OCC=C | inactive | inactive | – | –
39 | O=C(O)CCCCC1CCSS1 (stereo not drawn) | inactive | inactive | – | –
40 | Cn1c(=O)cc(Oc2ccc(F)cc2F)c2cnc(NCC(C)(C)O)nc21 | inactive | inactive | – | –
41 | CCCCCCCCOC(C)=O | inactive | inactive | – | –
42 | O=C(c1ccccc1)C1(O)CCCCC1 | inactive | inactive | – | –
43 | CN1CCN(C2=Nc3ccccc3Sc3ccc(Cl)cc32)CC1 | inactive | inactive | – | –
44 | CCCOC(=O)CCCCC(=O)OCCC | inactive | inactive | – | –
45 | O=C(O)c1cccc(N(Cc2cccnc2)c2ccc(OC(F)F)c(OC(F)F)c2)c1 | inactive | inactive | – | –
46 | O=Cc1cc2ccccc2o1 | inactive | inactive | – | –
47 | c1ccc(B(c2ccccc2)c2ccccc2)cc1 | inactive | inactive | – | –
48 | CC[C@H](C)C(=O)O[C@H]1C[C@H](O)C=C2C=C[C@H](C)[C@H](CC[C@@H](O)C[C@@H](O)CC(=O)O)[C@H]21 | inactive | 5.45 µM (active) | – | –
49 | COc1cc(C(=O)OCCCN2CCCN(CCCOC(=O)c3cc(OC)c(OC)c(OC)c3)CC2)cc(OC)c1OC | inactive | inactive | – | –
50 | C=Cc1ccc(O)c(OC)c1 | inactive | inactive | – | –
51 | CCN(CC)C(C)CN1c2ccccc2Sc2ccccc21 (stereo not drawn) | inactive | inactive | – | –
52 | CC(C)COC(=O)CCCCC(=O)OCC(C)C | inactive | inactive | – | –

Row | SMILES | Potency [1] | Potency [2] | viability change, negative = cytotoxic [1] | activity change, negative = cytotoxicity [2]
53 | Cc1ccc(N/N=c2\c(=O)cc/c(=N\Nc3ccc(S(=O)(=O)O)cc3)c2=O)c(C)c1 | inactive | inactive | – | –
54 | CC1(C)S[C@@H]2[C@H](NC(=O)[C@H](N)c3ccccc3)C(=O)N2[C@H]1C(=O)O | inactive | inactive | – | –
55 | CCCCCCCCCCCCCCCCOS(=O)(=O)O | inactive | inactive | – | –
56 | N=C1C=CC(=C(c2ccc(N)cc2)c2ccc(N)cc2)C=C1 | 50.8 µM (active) | inactive | – | –
57 | CCCCOCCO | inactive | inactive | – | –
58 | C=CC(=O)OCCOC(=O)CCC(=O)O | inactive | inactive | – | –
59 | OC[C@H]1O[C@@](CO)(O[C@H]2O[C@H](CO)[C@@H](O)[C@H](O)[C@H]2O)[C@@H](O)[C@@H]1O | inactive | inactive | – | –
60 | N#CCCOCCC#N | inactive | inactive | – | –
61 | c1ccc(Cc2ccccc2)cc1 | inactive | inactive | – | –
62 | Nc1nc(F)nc2c1ncn2[C@@H]1O[C@H](CO)[C@@H](O)[C@@H]1O | inactive | inactive | – | –
63 | C[Si]1(C)O[Si](C)(C)O[Si](C)(C)O[Si](C)(C)O1 | inactive | inactive | – | –
64 | ClCCCl | inactive | inactive | – | –
65 | CC(=O)N[C@@H](CCC(N)=O)C(=O)O | inactive | inactive | – | –
66 | NCCCN1CCN(CCCN)CC1 | inactive | inactive | – | –
67 | Brc1cc(Br)c(Oc2cc(Br)c(Br)cc2Br)cc1Br | inactive | inactive | – | –
68 | Cc1ccnc(NS(=O)(=O)c2ccc(N)cc2)n1 | inactive | inactive | – | –
69 | CC1CC(OC(=O)c2ccccc2O)CC(C)(C)C1 (stereo not drawn) | inactive | inactive | – | –
70 | CCCCOc1ccc(OCCCN2CCOCC2)cc1 | inactive | inactive | – | –
71 | CS(=O)(=O)Nc1ccc([N+](=O)[O-])cc1Oc1ccccc1 | inactive | inactive | – | –
72 | CN(C)CCOC(c1ccccc1)c1ccc(Br)cc1 (stereo not drawn) | inactive | inactive | – | –
73 | Cc1ccccc1C(=O)O | inactive | inactive | – | –
74 | O=C(O)CC(=O)C(=O)O | inactive | inactive | – | –
75 | CN1C(=O)N(C)C(O)C1O (stereo not drawn) | inactive | inactive | – | –
76 | CC(C)CC(=O)CC(C)CC(C)C (stereo not drawn) | inactive | inactive | – | –
77 | CCN=C1C=CC(=C(c2ccc(N(CC)CC)cc2)c2ccc(N(CC)CC)cc2)c2ccccc21 | 48.3 µM (active) | 30.5 µM (active) | – | –
78 | C=C(C)C(=O)OCCOP(=O)(O)OCCOC(=O)C(=C)C | inactive | inactive | – | –

Row | SMILES | Potency [1] | Potency [2] | viability change, negative = cytotoxic [1] | activity change, negative = cytotoxicity [2]
79 | CC(C)C(=O)OCCOc1ccccc1 | inactive | inactive | – | –
80 | NCc1cccc(CN)c1 | inactive | inactive | – | –
81 | Cc1cc2c(cc1S(N)(=O)=O)S(=O)(=O)CCC2 | inactive | inactive | – | –
82 | COc1nccnc1NS(=O)(=O)c1ccc(N)cc1 | inactive | inactive | – | –
83 | Cc1c(-c2ccccc2)oc2c(C(=O)OCCN3CCCCC3)cccc2c1=O | inactive | inactive | – | –
84 | CCNc1nc(NC(C)(C)C)nc(OC)n1 | inactive | inactive | – | –
85 | Cc1cccc(C)c1NC(=O)CN1CCCC1 | inactive | inactive | – | –
86 | CCCC1CCC(=O)O1 (stereo not drawn) | inactive | inactive | – | –
87 | C[C@@H](O[C@H]1OCCN(Cc2n[nH]c(=O)[nH]2)[C@H]1c1ccc(F)cc1)c1cc(C(F)(F)F)cc(C(F)(F)F)c1 | inactive | inactive | – | –
88 | O=C(O)c1cc2ccccc2cc1O | inactive | inactive | – | –
89 | NC(CO)(CO)CO | inactive | inactive | – | –
90 | Cc1cccc([N+](=O)[O-])c1C | inactive | inactive | – | –
91 | C[C@]12CCC(=O)C=C1CC[C@@H]1[C@@H]2[C@@H](O)C[C@@]2(C)[C@H]1CC[C@]2(O)C(=O)COC(=O)CCC(=O)O | inactive | inactive | – | –
92 | O=C=NCC1CCCC(CN=C=O)C1 (stereo not drawn) | inactive | inactive | – | –
93 | CC1=Nc2ccc3ccccc3c2C1(C)C | inactive | inactive | – | –
94 | O=S1(=O)CCCO1 | inactive | inactive | – | –
95 | Cc1ccc(S(=O)(=O)NC(=O)NN2CCCCCC2)cc1 | inactive | inactive | – | –
96 | CC1(C)Cc2cccc(N)c2O1 | inactive | inactive | – | –
97 | COc1ccc2nc(S(=O)Cc3ncc(C)c(OC)c3C)[nH]c2c1 (stereo not drawn) | inactive | inactive | – | –
98 | CCCCCCCC | inactive | inactive | – | –
99 | OCC(CO)n1cnc(-c2ccc(F)cc2)c1-c1ccnc(Oc2ccccc2)n1 | inactive | inactive | – | –
100 | c1ccc(CCc2ccccc2)cc1 | inactive | inactive | – | –
101 | CC(=O)Nc1ccccc1 | inactive | inactive | – | –
102 | CC1(C)OC(=O)NC1=O | inactive | inactive | – | –
103 | CCCCN1C(=O)[C@@H]([C@H](O)C2CCCCC2)NC(=O)C12CCN(Cc1ccc(Oc3ccc(C(=O)O)cc3)cc1)CC2 | inactive | inactive | – | –
104 | Cn1c(=O)c2[nH]cnc2n(C)c1=O | inactive | inactive | – | –
